The values that follow come from PubChem BioAssay (NCI).

This is part of a sample that, as a whole, favours compounds with a hit. Of some 83,000 tested, about 20% had one in any assay.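 Treatment: one concentration, 48 hours, 96-well format. Scoring: percent growth, with anything below 10 considered active.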 A number with no mark means an inactive call. The source made the active and inactive calls.

Assay in all cases: NCI-60 one-dose screen, 48 h (100 = growth as untreated, 0 = no growth, -100 = all killed)
The test system of one experiment is SK-MEL-2 melanoma. The following applies: 10 µM unless noted.
Another experiment has as its system EKVX NSCLC. Conditions: 10 µM unless noted.
In another experiment the test system is SN12C renal. The following applies: 10 µM unless noted.
The next experiment relates to UO-31 renal. The following applies: 10 µM unless noted.
Another experiment concerns TK-10 renal. Conditions: 10 µM unless noted.
In another experiment the test system is ACHN renal. The following applies: 10 µM unless noted.
In a further experiment the test system is CAKI-1 renal. Conditions: 10 µM unless noted.
Another experiment relates to A498 renal. Conditions: 10 µM unless noted.
In another experiment the test system is CCRF-CEM leukemia. The following applies: 10 µM unless noted.
The next experiment relates to MOLT-4 leukemia. Conditions: 10 µM unless noted.
Another experiment deals with SR leukemia. The following applies: 10 µM unless noted.
A further experiment relates to RPMI-8226 leukemia. Conditions: 10 µM unless noted.
In the next experiment the test system is OVCAR-8 ovarian. Conditions: 10 µM unless noted.
The next experiment relates to OVCAR-5 ovarian. The following applies: 10 µM unless noted.
A further experiment has as its system OVCAR-4 ovarian. The following applies: 10 µM unless noted.
Another experiment has as its system SK-OV-3 ovarian. The following applies: 10 µM unless noted.
Another experiment deals with IGROV1 ovarian. The following applies: 10 µM unless noted.
In a further experiment the test system is OVCAR-3 ovarian. Conditions: 10 µM unless noted.
The next experiment relates to HS 578T breast. Conditions: 10 µM.
The test system of a further experiment is NCI/ADR-RES ovarian. Conditions: 10 µM unless noted.

In the case of `Fc1cnccc1-c1nc2ccc3[nH]ncc3c2c2c1CCCC2`, the growth in the experiment on SK-MEL-2 melanoma is -1.94% (active); with EKVX NSCLC, 35.6%; in the experiment with SN12C renal, 25.6%; with UO-31 renal, 11.6%; with TK-10 renal it was 13.7%; with ACHN renal, 7.42% (active). The growth in the experiment on CAKI-1 renal was -4.24% (active); in the experiment with A498 renal, 0.691% (active); in the experiment on CCRF-CEM leukemia, 16.1%; in the experiment with MOLT-4 leukemia, 21.2%; in the experiment with SR leukemia it was 34.1%; in the experiment on RPMI-8226 leukemia, 37.6%. The growth in the experiment with OVCAR-8 ovarian is 30.2%; in the experiment on OVCAR-5 ovarian, 45.2%; in the experiment with OVCAR-4 ovarian, 48.9%; with SK-OV-3 ovarian it was -21.2% (active); with IGROV1 ovarian it was 12.1%; with OVCAR-3 ovarian, 30.4%. The growth in the experiment with HS 578T breast was 10.8%; in the experiment with NCI/ADR-RES ovarian it was 32.3%.

`OC(c1cc(-c2ccc(C(F)(F)F)cc2)nc(-c2ccc(C(F)(F)F)cc2)c1)C1CCCCN1` (stereo not given): the growth was -66.6% (active) in the experiment on SK-MEL-2 melanoma; -65.4% (active) with EKVX NSCLC; -78.5% (active) in the experiment on SN12C renal; -83.6% (active) with UO-31 renal; -90.6% (active) in the experiment on TK-10 renal; -73.4% (active) in the experiment with ACHN renal. Moreover, the growth is -81.6% (active) with CAKI-1 renal; -80.5% (active) in the experiment on A498 renal; -56.2% (active) with CCRF-CEM leukemia; -57.5% (active) in the experiment on MOLT-4 leukemia; -64.8% (active) in the experiment with SR leukemia; -48.4% (active) in the experiment on RPMI-8226 leukemia. The growth is -64.5% (active) in the experiment with OVCAR-8 ovarian; -77% (active) in the experiment with OVCAR-5 ovarian; -92% (active) in the experiment with OVCAR-4 ovarian; -74.3% (active) in the experiment with SK-OV-3 ovarian; -65.2% (active) in the experiment on IGROV1 ovarian; -90.4% (active) with OVCAR-3 ovarian. The values for the growth with HS 578T breast and in the experiment with NCI/ADR-RES ovarian were -55.5% (active) and -68.6% (active), respectively.

Take `C=C(CN1CC=CCC1)[C@@H]1CC[C@]2(C(=O)OC)CC[C@]3(C)[C@H](CC[C@@H]4[C@@]5(C)CC[C@H](OC(C)=O)C(C)(C)[C@@H]5CC[C@]43C)[C@@H]12`: the growth with SK-MEL-2 melanoma is 103%; with EKVX NSCLC, 109%; with SN12C renal, 92.8%; in the experiment with UO-31 renal, 86.4%; in the experiment with TK-10 renal, 121%; with ACHN renal it was 102%. In addition, the growth in the experiment on CAKI-1 renal was 81.2%; in the experiment on A498 renal, 113%; with CCRF-CEM leukemia, 82.7%; in the experiment on MOLT-4 leukemia it was 82.1%; in the experiment on SR leukemia, 69.4%; in the experiment on RPMI-8226 leukemia, 50%. The growth is 103% with OVCAR-8 ovarian; 118% with OVCAR-5 ovarian; 91.3% with OVCAR-4 ovarian; 103% in the experiment with SK-OV-3 ovarian; 91.8% in the experiment with IGROV1 ovarian; 92.5% with OVCAR-3 ovarian. In addition, the growth in the experiment with HS 578T breast is 109%; with NCI/ADR-RES ovarian, 107%.

On to `Cn1nc(C(F)(F)F)cc1-c1c[nH]c(OCc2ccc(Cl)cc2)c(-c2ccc(Cl)c(C(F)(F)F)c2)c1=O`, for which the growth in the experiment with SK-MEL-2 melanoma is -31.4% (active); in the experiment on EKVX NSCLC it was 5.56% (active); in the experiment on SN12C renal it was 4.1% (active); with UO-31 renal, -1.38% (active); in the experiment on TK-10 renal it was 3.46% (active); with ACHN renal, -15.8% (active). Besides, the growth with CAKI-1 renal was -22.7% (active); in the experiment with A498 renal it was -60.9% (active); in the experiment with CCRF-CEM leukemia, 10.5%; with MOLT-4 leukemia it was -9.43% (active); with SR leukemia, 27.5%; with RPMI-8226 leukemia, -26.6% (active). Further, the growth in the experiment on OVCAR-8 ovarian is 12.5%; with OVCAR-5 ovarian, 13%; with OVCAR-4 ovarian it was 15.3%; with SK-OV-3 ovarian, -6.23% (active); with IGROV1 ovarian it was 24.1%; in the experiment with OVCAR-3 ovarian, 7.83% (active). Moreover, the growth is -1.78% (active) in the experiment with HS 578T breast and 1.94% (active) with NCI/ADR-RES ovarian.

As for `C#CC[C@@H]1C[C@]2(C)[C@H]3CC[C@@H]4[C@H]5C(C(=C)C)CC[C@]5(C(=O)NCCCN5CCN(CCCN)CC5)CC[C@@]4(C)[C@]3(C)CC[C@H]2C(C)(C)[C@H]1OC(C)=O` (stereo not given in full), the growth was -18.1% (active) in the experiment with SK-MEL-2 melanoma; 51.9% in the experiment with EKVX NSCLC; -84.4% (active) with SN12C renal; -95.3% (active) in the experiment on UO-31 renal; -91.5% (active) in the experiment on TK-10 renal; -97.8% (active) in the experiment with ACHN renal. The growth in the experiment on CAKI-1 renal was -96.1% (active); with A498 renal, 98.6%; in the experiment on CCRF-CEM leukemia, -29.6% (active); with MOLT-4 leukemia it was -28.3% (active); in the experiment with SR leukemia, -13.6% (active); in the experiment on RPMI-8226 leukemia, -48.5% (active). The growth was -6.54% (active) with OVCAR-8 ovarian; -61.3% (active) in the experiment with OVCAR-5 ovarian; -42.3% (active) in the experiment on OVCAR-4 ovarian; 108% in the experiment with SK-OV-3 ovarian; -46.7% (active) in the experiment with IGROV1 ovarian; -83% (active) with OVCAR-3 ovarian. Besides, the growth with HS 578T breast is 14.8%; in the experiment with NCI/ADR-RES ovarian, 38.8%.

Take `COc1cc2c(cc1C)NC(=O)/C2=C\c1c[nH]c2ccccc12`: the growth was 76.4% with SK-MEL-2 melanoma; 74.5% in the experiment with EKVX NSCLC; 67.8% in the experiment on SN12C renal; 27.6% with UO-31 renal; 83.7% with TK-10 renal; 61.8% with ACHN renal. Also, the growth with CAKI-1 renal is 10.6%; with A498 renal it was 78.5%; with CCRF-CEM leukemia, 53.6%; in the experiment on MOLT-4 leukemia, 24.4%; with SR leukemia, 46.4%; in the experiment with RPMI-8226 leukemia it was 59.7%. Moreover, the growth in the experiment with OVCAR-8 ovarian is 69.3%; in the experiment with OVCAR-5 ovarian, 75.3%; in the experiment with OVCAR-4 ovarian, 64.8%; with SK-OV-3 ovarian, 97.4%; in the experiment on IGROV1 ovarian, -6.11% (active); with OVCAR-3 ovarian, 65.9%. Also, the growth in the experiment with HS 578T breast is 75.2%; in the experiment with NCI/ADR-RES ovarian it was 77%.

For the molecule `COc1cc2c(cc1OCCCOc1cc3c(cc1OC)C(=O)N1CCC[C@H]1C=N3)C=CC(C)(C)O2`, the growth was 88.4% in the experiment on SK-MEL-2 melanoma; 154% with EKVX NSCLC; 94.3% with SN12C renal; 96.5% in the experiment on UO-31 renal; 187% in the experiment with TK-10 renal; 95.7% in the experiment with ACHN renal. Also, the growth with CAKI-1 renal is 106%; in the experiment with A498 renal, 98.8%; in the experiment on CCRF-CEM leukemia, 6.05% (active); with MOLT-4 leukemia it was 65%; in the experiment on SR leukemia it was 25.8%; in the experiment on RPMI-8226 leukemia, 48%. For the same molecule, the growth is 89.2% with OVCAR-8 ovarian; 115% with OVCAR-5 ovarian; 110% in the experiment with OVCAR-4 ovarian; 112% in the experiment with SK-OV-3 ovarian; 92.1% in the experiment with IGROV1 ovarian; 109% in the experiment on OVCAR-3 ovarian. Moreover, the growth in the experiment with HS 578T breast is 45.7%; in the experiment on NCI/ADR-RES ovarian, 109%.
